Results on 94 compounds are retold here after PubChem BioAssay AID2314 (National Center for Advancing Translational Sciences (NCATS), 2010).

In all, about 300,000 compounds went through this assay and about 37,000 (12%) were called active. The sample holds actives, similar compounds and a random draw of the others, so the mix is not that of the screen. Values without a mark were called inactive. No stated cut-off is given here; in the data, active means max response mostly above about 13% (no sharp cut-off); inactive means mostly below about 14%.

The assay is described as follows: Cycloheximide Counterscreen for Small Molecule Inhibitors of Shiga Toxin. Further: read at 38.3 µM for the half of the compounds with a filed dose; 0% is about no effect. Particulars: cell reporter, cycloheximide protein synthesis inhibition counterscreen; stronger effect = higher value. In general terms: A counterscreen serves to expose hits that act by an unwanted route or on another target.
Take `CCCNC(=S)N1CCC(NC(=O)c2ccc(OC)cc2)CC1`: the max response was -1.83%.

Regarding `CN1CCN(/N=C/c2ccc(-c3ccc([N+](=O)[O-])cc3)o2)CC1`, the max response was 31.4% (active).

For `COc1ccc2nc(NC(=O)c3ccc(Br)s3)sc2c1`, the max response is 67.5% (active).

Consider `O=C(O)CCS(=O)(=O)c1ccc(-c2ccccc2)cc1`, for which the max response was -1.33%.

`COc1ccc(S(=O)(=O)N2CCN(C(=O)NC3CCCCC3)CC2)cc1`: the max response was 1.04%.

`CC1CCN(C(=S)NC2CC3CCC2C3)CC1` (centres undefined): the max response is -2.5%.

Regarding `N#CC(C#N)=Cc1cc(O)c(O)c([N+](=O)[O-])c1`, the max response was 37% (active).

As for `CN(Cc1cccs1)C(=O)Cc1c[nH]c2ccccc12`, the max response is 18.3% (active).

As for `Nc1cc(N2CCCCCC2)c2nonc2c1[N+](=O)[O-]`, the max response is -1.67%.

For `NS(=O)(=O)c1ccc(N=Nc2c(O)[nH]c3ccc(Br)cc23)cc1`, the max response is -3.08%.

Consider `COc1cc(/C=N/Nc2nn3cnnc3c3ccccc23)cc(OC)c1OC`, for which the max response was 17.3%.

For the compound `Cc1ccc(-c2nc3ccccc3[nH]2)cc1N`, the max response is 34.2%.

In the case of `O=C(c1ccco1)N1CCN(C(=O)C2c3ccccc3Oc3ccccc32)CC1`, the max response is 12.3% (active).

Take `COc1ccccc1CCNC(=O)C1CCN(C(=O)/C=C/c2ccccc2)CC1`: the max response was 14.7% (active).

In the case of `COc1cccc(NC(=S)N(CCc2c(C)[nH]c3ccccc23)Cc2ccco2)c1`, the max response is -1.95%.

For `O=C(Nc1cc(C(F)(F)F)ccc1Cl)c1cc2nc3c(c(C(F)(F)F)n2n1)CCCC3`, the max response is -1.76%.

Take `Cc1cccc(-n2c(C)cc(/C=N\NC(=O)c3cccs3)c2C)c1`: the max response is 56.1% (active).

As to `Cc1ccc(C(=O)Cc2nnc(C)s2)cc1`, the max response is 43.7% (active).

As to `Cc1ccc(S(=O)(=O)NCCC(=O)Nc2ccc(C)c(Cl)c2)cc1C`, the max response was -4.03%.

For the compound `S=C(NNC(=S)NC1CC2C=CC1C2)NC1CC2C=CC1C2` (centres undefined), the max response is 9.74%.

Turning to `COc1ccccc1N1CCN(C(=O)c2cc(=O)c3cc(C)ccc3o2)CC1`, the max response is -2.83%.

In the case of `O=C(OCc1ccc(Br)cc1)c1cccc(-c2nnc(-c3ccccc3)o2)c1`, the max response was 13.9%.

Turning to `N#C/C(=C(/O)Cc1cccc2ccccc12)c1nc2ccccc2s1`, the max response was -8.33%.

Regarding `O=C(Nc1ccc(Br)cc1)c1cccc(NC(=O)C2C3CC4OC(=O)C2C4C3)c1` (centres undefined), the max response is 14%.

For the compound `CCS(=O)(=O)C1=NSC2=NC(=O)/C(=C\c3cc(C)n(-c4cccc(OC)c4)c3C)C(=N)N21`, the max response was 3.96%.

Turning to `O=C(Nc1ccccc1)c1ccc2c(c1)OCO2`, the max response is 29% (active).

With `CCCCCCCCCOC1OC(CO)C(O)C(O)C1NC(C)=O` (centres undefined), the max response was 2.49%.

On to `Cc1ccc(SCCC(=O)NC(C(C)C)C(C)C)cc1`, for which the max response was 1.28%.

Turning to `Cc1cc(OCCOc2cccc3cccnc23)c(C)cc1Cl`, the max response is 2.3%.

Consider `CN1CCN(CC(=O)Nc2sc3c(c2C#N)CCC(C(C)(C)C)C3)CC1` (centres undefined), for which the max response is -3.82%.

For the compound `C=CCn1c(C)cc(C2=NNC(=NCC)SC2)c1C`, the max response was -12%.

As to `CC(c1ccccc1)(c1ccccc1)c1ccncc1`, the max response is -5.73%.

For the compound `O=C(CCc1nnc(Cc2ccc3c(c2)OCO3)o1)NCCc1ccccc1Cl`, the max response was 4.94%.

On to `COc1cccc(NC(=O)NCc2ccc(F)cc2)c1`, for which the max response was 10.4% (active).

For `Cc1ccc(C(=O)CSc2nc3ccccc3c(=O)n2N)o1`, the max response was 34.6% (active).

As for `C=CCn1c(C2CC(=O)N(c3ccc(C)cc3)C2)nc2ccccc21` (centres undefined), the max response was -5.17%.

In the case of `COc1ccc(/C=C/C(=O)Nc2ccc(C34CC5CC(CC(O)(C5)C3)C4)cc2)cc1OC`, the max response was 36.8% (active).

Turning to `CCOC(=O)C1=C(CSc2nnnn2C)N(C)C(=O)NC1c1ccccc1` (centres undefined), the max response is -4.86%.

`COCn1c(C(O)c2ccccc2)cc2ccccc21` (centres undefined): the max response is 5.67%.

For the compound `CCN(CC)C(=O)COc1coc(CN2CCN(Cc3ccccc3)CC2)cc1=O`, the max response is -3.15%.

As to `CCN1CCN(CC(=O)Nc2sc3c(c2C#N)CCC3)CC1`, the max response is 1.34%.

With `CC(=O)c1ccc(S(=O)(=O)NCc2nnnn2-c2ccccc2)cc1`, the max response is -4.62%.

Consider `COc1ccc(CNC(=O)CN(Cc2ccc(Cl)cc2)S(C)(=O)=O)cc1`, for which the max response was -2.61%.

On to `COc1c(C)cc(C(=O)C2CCCN(S(=O)(=O)c3c(C)noc3C)C2)cc1C` (centres undefined), for which the max response was 5.32%.

With `COc1ccc(C2CC(c3cccs3)=NN2C(=O)CCC(=O)O)cc1OC` (centres undefined), the max response is -0.943%.

As to `COc1ccc(OC)c(C(=O)c2coc3ccc(OC)cc23)c1`, the max response is -2.15%.

Consider `O=C(NC(=S)N1CCc2ccccc21)c1ccco1`, for which the max response is 8.62%.

Turning to `CCOC(=O)/C=C/C(=O)OCC(=O)NC(c1ccccc1)c1ccccc1`, the max response is 19.8% (active).

Regarding `Cc1ccccc1NC(=O)c1ccccc1`, the max response is 15.4% (active).

Turning to `CN(C)S(=O)(=O)c1ccc(N/C=C(\[N+](=O)[O-])S(=O)(=O)c2ccccc2)cc1`, the max response was -2.27%.

`Cc1cc(C)cc(C(=O)N(CCc2ccccc2)C2=CC3CCC(C2)N3C)c1` (centres undefined): the max response is 3.92%.

Regarding `Cc1cccc(NC(=O)Nc2ccc(OCc3ccccc3)cc2)n1`, the max response was -4.06%.

On to `O=C(c1cccc(F)c1)N1CCN(c2ccc([N+](=O)[O-])c3cccnc23)CC1`, for which the max response is -5.99%.

With `Cc1cccc(N(C)C(=O)c2cc3c(=O)[nH]c4ccc(C)cc4c3s2)c1`, the max response was -2.49%.

On to `Cc1cnc(NC(=O)Cn2cnc3c2c(=O)n(C)c(=O)n3C)s1`, for which the max response is -4.16%.

`CNC(=O)c1cccc2nc3ccccc3nc12`: the max response is 1.67%.

Consider `CSc1nnc(C2CCCN(CC(=O)Nc3ccccc3N3CCOCC3)C2)n1C(C)C` (centres undefined), for which the max response was -6.84%.

As for `N#Cc1ccccc1NC(=O)c1cccc(COc2ccc(Cl)cc2Cl)c1`, the max response was 116% (active).

As to `CCOc1cc(/C=C2/C(=N)N3OC(C)=CC3=NC2=O)ccc1OC`, the max response was 4.64%.

On to `CCCNC(=O)c1ccc(N2CCC3(CC2)CC(c2ccc(Cl)cc2)=NO3)c([N+](=O)[O-])c1`, for which the max response was -0.889%.

As to `Cc1ccc(S(=O)(=O)N(CC(=O)Nc2cccnc2)c2ccc(Br)cc2)cc1`, the max response is 18.2%.

For the compound `Cc1cc(N2CCN(c3ccc(F)cc3)CC2)n2ncnc2n1`, the max response is 1.63%.

As for `CN1/C(=C\C(=O)c2cccnc2Cl)C(C)(C)c2ccccc21`, the max response is 17.7% (active).

Turning to `Brc1ccc(-c2nn[nH]n2)cc1`, the max response is 9.02%.

For the compound `O=C(NCCCN1CCOCC1)c1cc(-c2cccc(O)c2)on1`, the max response was 2.22%.

With `COCCn1cnc2c1c(=O)n(Cc1ccc(Br)cc1)c(=O)n2Cc1ccccc1`, the max response was -1.88%.

Consider `Cc1ccc(F)cc1NC(=O)c1cccc(N(C)C)c1`, for which the max response is 28.9% (active).

For the compound `Cc1ccc(C(=O)NC2CCN(C(=O)Nc3ccccc3Cl)CC2)cc1`, the max response is -2.19%.

For the compound `COC(=O)c1cccc(NS(C)(=O)=O)c1`, the max response was -1.63%.

With `O=C(Nc1ccccc1F)c1ccccc1-c1ccccc1`, the max response is -1.34%.

In the case of `COc1ccc(CN(C)C(=O)c2cc(-c3ccc(C)cc3C)nc3ccccc23)c(OC)c1OC`, the max response was 9.76% (active).

`O=C(CSc1nc2ccccc2s1)Nc1ccc(C(=O)O)cc1`: the max response was -4.27%.

As for `O=C1OC(/C=C/c2ccccc2)=NC/1=C/c1ccco1`, the max response was -1.15%.

Consider `CCN(C(=O)CN1CCN(Cc2ccccc2)CC1)c1c(N)n(Cc2ccccc2)c(=O)[nH]c1=O`, for which the max response was -1.94%.

In the case of `CCOC(=O)c1ccccc1C(=O)N1CCOCCOCCOCC1`, the max response was -3.37%.

For the compound `Cc1ccc(N=Cc2c(O)n(-c3nccs3)c(=O)c3ccccc23)c(C)c1`, the max response is 0.787%.

With `Cc1ccc2cc(CCNC(=O)c3ccc4c(c3)OCO4)c(=O)[nH]c2c1`, the max response is -3.03%.

In the case of `O=C(NNC(=O)c1cccnc1)Nc1ccccc1`, the max response is 4.83%.

As to `O=C(NCC1CCCO1)c1cc(-c2ccccc2)nc2ccccc12` (centres undefined), the max response was 9.86%.

With `COc1ccc(C2CC(c3cccs3)=NN2C(=O)COC(=O)c2cc3ccccc3cc2O)cc1OC` (centres undefined), the max response was -1.77%.

With `CCOc1ccc(/C=C2\SC(=S)N(NC(=O)c3ccncc3)C2=O)cc1OC`, the max response was -1.69%.

For `O=C(c1ccc(CS(=O)(=O)c2ccccc2)o1)N1CCN(c2ccccc2)CC1`, the max response was -5.15%.

Regarding `OC(CN=c1sc2ccccc2n1CC(O)COc1ccccc1)COc1ccccc1` (centres undefined), the max response is 0.416%.

For `Cc1ccc(-n2c(Cc3cccs3)nnc2SCC(=O)OC(C)C)cc1`, the max response was 18.3%.

With `CCOc1ccc(C(=O)Nc2ccc(CN3CCOCC3)cc2)cc1Cl`, the max response was 6.5%.

As to `O=C(COc1ccc2c(c1)CCC2)N1CCN(c2ccc(F)cc2)CC1`, the max response was -1.09%.

Regarding `COc1cc2c(cc1OC)C(c1ccccc1Br)NC(=O)C2` (centres undefined), the max response was 2.36%.

`COc1cc2ccccc2cc1C(=O)Nc1ccccc1C`: the max response was 29.7% (active).

As to `O=C(CCC(=O)OCc1ccc(Cl)cc1)Nc1ccccc1`, the max response was -2.49%.

With `O=C(O)CSc1c2c(nc3cc(C(=O)Nc4cccc(C(F)(F)F)c4)ccc13)CCCC2`, the max response was -2.41%.

With `O=C(CO/N=C/c1ccccc1O)NNC(=O)c1ccccc1Cl`, the max response is -2.64%.

As for `CCN=C1S/C(=C\c2cc(Br)ccc2OCC(=O)OCC)C(=O)N1CC`, the max response is 2.07%.

For `O=C(Cn1cncn1)N/N=C/c1c2ccccc2cc2ccccc12`, the max response was 10.8%.

As to `Cc1ccc(S(=O)(=O)N2CCCC(C(=O)N3CCN(C)CC3)C2)cc1` (centres undefined), the max response is 6.16%.
